Compounds with a hit are over-represented: about 7.1% of the library has one in this group of screens.
ELG1 repair inh: blocks ELG1-dependent DNA repair in HEK293T cells; HEK293T ELG1-luciferase reporter, luminescence, 16 h; DNA damage induced by 5-fluorouridine; Potency, µM (doses to about 46.1 µM), actives largely listed as inhibitors; 330,000 tested, 2.3% active; AID 504467; further: nearly all actives have a fitted effect of over 55% in size
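Cells (2,000 per well) received 5-fluorouridine plus test compound or DMSO and were incubated 16 hr at 37 °C, 5% CO2. Luciferase activity was read by luminescence 30 min after ONE-Glo addition; signal suppression marked inhibition of damage-induced ELG1 function.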
ELG1 genotox: genotoxicity induction in ELG1-luciferase HEK293T cells | HEK293T ELG1-luciferase reporter, luminescence, 16 h | Potency, µM (series often up to 46 µM), most hits filed as activators | 330,000 tested, 1.3% active | AID 504466; further: nearly all actives have a fitted effect of over 60% in size
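HEK293T cells expressing luciferase-tagged ELG1 were treated with compound or DMSO for 16 hr at 37°C. Luciferase activity was then read after 30 min with ONE-Glo at room temperature; rising signal flags genetic stress.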
MCF10A rerep: induces DNA re-replication in MCF 10a normal breast cells | MCF 10A DNA re-replication, Hoechst nuclear intensity, 48 h | Potency, µM (doses to about 46.1 µM), most hits filed as activators | 350,000 tested, 2.9% active; further: nearly all actives have a fitted effect of over 50% in size
SW480 rerep: DNA re-replication induction in SW480 cells | SW480 DNA re-replication, Hoechst DNA content imaging, 48 h | Potency, µM (doses to about 46.1 µM), usual class: activators | 340,000 tested, 1.8% active; further: nearly all actives have a fitted effect of over 55% in size
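Treated cells incubate 48 hr (37 C, 5% CO2), are stained 40 min with Hoechst, and nuclear fluorescence is enumerated; a rise in nuclei with high DNA signal marks re-replication.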
p53 reactivator: restores transcriptional activity of mutant p53. 320,000 tested, 0.063% active. H1299 p53-A138V BP100-luciferase reporter, luminescence, 24 h. Potency, µM (titrated, usually from 92.2 µM), usual class: activators; further: nearly all actives have a fitted effect of over 45% in size
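p53-null H1299 cells stably carrying temperature-sensitive p53-A138V and a BP100-luciferase reporter were pinned with compounds (4-point, 1:5 series) and held 24 hrs at 37 deg C. Luminescence was read 10 min after detection reagent.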
A-T KAP1 phos: potential ataxia-telangiectasia treatment. AID 485349. Potency, µM (highest dose often 57.5 µM), actives largely listed as activators. F2112 A-T fibroblasts, KAP-1 phosphorylation AlphaLISA; neocarzinostatin DNA damage 30 min before lysis. 320,000 tested, 0.19% active; further: nearly all actives have a fitted effect of over 45% in size
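hTERT-immortalized A-T patient fibroblasts (F2112), 500 cells/well in OPTI-MEM, 1% FBS, got compounds for 60 min, then NCS for 30 min at 37C. Lysates were then assayed for phospho-KAP-1 by AlphaLISA (anti-pKAP1 donor, anti-KAP1 acceptor beads), 6 hr at 25C.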
Large screens that a line does not name were inactive. The call rests on the fitted dose curve; in most records, active means well fitted curve in the direction sought with a large enough effect; inconclusive means small, poorly fitted or top-dose-only effect, or another doubt; inactive means no such curve, though single readings can be large; an effect the other way counts as inactive or inconclusive.

Cc1c(C(=O)OCc2ccccc2)[nH]c2c1C(=O)CC(c1ccco1)C2 (configuration not stated)	ELG1 repair inh inconclusive, MCF10A rerep inconclusive, SW480 rerep inconclusive
CCN(C(=O)COC(=O)c1ccc([N+](=O)[O-])o1)C1CCCCC1	none
O=C1Nc2cccnc2N(C(=O)CCl)c2ccccc21	ELG1 repair inh 21µM, MCF10A rerep 15µM, SW480 rerep 15µM
COCCn1c(C)cc(/C=C2/SC(=O)N(C(C)C(=O)OC)C2=O)c1C (configuration not stated)	ELG1 repair inh inconclusive, ELG1 genotox 8.2µM
O=C(CCS(=O)(=O)Cc1ccccc1)N1CCc2ccccc2C1	none
Nc1ccc2c(c1)C(=O)N(c1cccc3ccccc13)C2=O	none
N#C/C(=C/c1ccc([N+](=O)[O-])cc1)C(=O)Nc1ccccc1O	ELG1 repair inh inconclusive
COc1cc(NC(=O)C(C)C)ccc1NC(=O)c1ccco1	ELG1 repair inh inconclusive, ELG1 genotox 7.9µM
CC(Sc1nnc(CN2CCCC2)n1Cc1ccccc1)C(=O)Nc1ccc(F)cc1Cl (configuration not stated)	MCF10A rerep inconclusive, SW480 rerep 3.7µM (no result: ELG1 repair inh, ELG1 genotox, p53 reactivator, A-T KAP1 phos)
CCN(CC)S(=O)(=O)c1cc(NC(=O)CCCOc2ccc(C(C)=O)cc2)ccc1C	ELG1 repair inh 16µM
COc1ccccc1OCCNC(=O)c1cccc(S(=O)(=O)N2CCN(C)CC2)c1	none
COc1ccc(NC(=O)CN(Cc2ccccc2)S(C)(=O)=O)c(OC)c1	none
Cc1cnc(C(=O)OCc2cc(=O)n3c(C)cccc3n2)cn1	ELG1 repair inh inconclusive
CCc1nc(SCC(=O)N2CC(=O)Nc3ccccc32)c2c(C)c(C)sc2n1	ELG1 repair inh 23µM
COc1ccc(NC(=O)CN(c2ccc(OC)cc2)S(=O)(=O)c2ccc(OC)c(OC)c2)cc1	MCF10A rerep inconclusive, SW480 rerep inconclusive (no result: p53 reactivator)
Cc1cc(O)c(-c2cc(C(=O)Nc3ccc(S(=O)(=O)N4CCOCC4)cc3)[nH]n2)cc1C	ELG1 repair inh inconclusive, MCF10A rerep inconclusive, SW480 rerep inconclusive
COc1cc2ccccc2cc1C(=O)Nc1ccc(O)cc1	ELG1 repair inh inconclusive, ELG1 genotox 10µM, p53 reactivator inconclusive
CC1c2cc3c(cc2CCN1CC(=O)Nc1ccccc1)OCCCO3 (configuration not stated)	ELG1 repair inh inconclusive
CCOc1ccccc1NS(=O)(=O)c1ccc2oc(=O)ccc2c1	none (no result: p53 reactivator)
COc1ccc(C(=O)c2ccc(OC)c(N)c2)cc1N	ELG1 repair inh inconclusive, ELG1 genotox 18µM, p53 reactivator inconclusive
O=C(NCc1ccc(Cl)cc1)C1CCN(c2cnccn2)CC1	MCF10A rerep inconclusive
O=C(Nc1nc(-c2cccs2)cs1)c1ccc(Cl)s1	ELG1 repair inh inconclusive, ELG1 genotox inconclusive, p53 reactivator inconclusive
COc1cccc(-n2c(CCn3nc(C)c([N+](=O)[O-])c3C)n[nH]c2=S)c1	none
O=C(CN1C(=O)c2cccc([N+](=O)[O-])c2C1=O)OCC(=O)N1CCCCC1	ELG1 repair inh inconclusive
COc1ccc(C(CNC(=O)c2cccc(S(=O)(=O)Nc3ccc(F)cc3)c2)N2CCOCC2)cc1 (configuration not stated)	none (no result: ELG1 repair inh, ELG1 genotox, p53 reactivator, A-T KAP1 phos)
Cc1cccc(NC(=O)c2nc[nH]c2C(=O)N2CCC(C)CC2)c1	none
O=C(NNC(=S)NCc1ccccc1)c1ccccc1OC(F)F	none
C=CCc1cccc2cc(C(=O)N3CCN(C(=O)c4ccco4)CC3)c(=O)oc12	MCF10A rerep 13µM, SW480 rerep inconclusive
Cc1ccc(S(=O)(=O)Oc2ccc(/C=C(/NC(=O)c3ccccc3)C(=O)NCC(=O)O)cc2)cc1	SW480 rerep 6.5µM
COc1ccc2nc(Nc3ccc4c(c3)OCO4)sc2c1	ELG1 repair inh inconclusive, ELG1 genotox 5.8µM, p53 reactivator inconclusive
COc1ccc(NC(=S)NN(C)C(=S)Nc2ccc(OC)cc2)cc1	ELG1 repair inh inconclusive, MCF10A rerep inconclusive, SW480 rerep 3.7µM
Cc1ccc(-c2nc(CS(=O)CC(=O)NC3CC3)c(C)o2)cc1 (configuration not stated)	MCF10A rerep 21µM
CCN1CCN(c2ccc(S(=O)(=O)N3CCCCC3)cc2NC(=O)/C=C/c2ccc(Cl)cc2)CC1	MCF10A rerep inconclusive (no result: ELG1 repair inh, ELG1 genotox, p53 reactivator, A-T KAP1 phos)
O=C(Nc1ccc(Cl)c(-c2nc3ccccc3[nH]2)c1)c1ccc2c(c1)OCO2	ELG1 repair inh 20.6µM, MCF10A rerep inconclusive
CC(C)C(=O)N1CCN(c2nc(-c3ccccc3)c3c(c2C#N)CCCC3)CC1	ELG1 repair inh inconclusive, MCF10A rerep 18.4µM, SW480 rerep inconclusive
Cc1noc(NS(=O)(=O)c2ccc(NC(=O)/C=C/c3ccccc3)cc2)c1C	none
COc1ccc(N(CC(=O)Nc2ccc3c(c2)OCO3)S(=O)(=O)c2ccc(C)cc2)cc1OC	ELG1 repair inh 26µM
Cc1ccc(C(=O)Nc2nc(-c3ccccn3)cs2)o1	ELG1 repair inh inconclusive
COc1cc2oc3cc(C#Cc4ccc(N)cc4)ccc3c(=O)c2cc1OC	MCF10A rerep 9.2µM, SW480 rerep 9.2µM (no result: ELG1 repair inh, ELG1 genotox, p53 reactivator, A-T KAP1 phos)
COc1ccc(OCC(O)CN2CCCC2)cc1 (configuration not stated)	p53 reactivator inconclusive
CCOC(=O)N1CCN(c2c(F)cc3[nH]c(=S)[nH]c3c2Br)CC1	MCF10A rerep 8.2µM, SW480 rerep inconclusive
c1cc(CNc2ccc3c(c2)OCO3)ccn1	none
CCOC(=O)CCNC(=O)Nc1cc2nc(C)n(Cc3cccc(Cl)c3)c2nc1C	none
NC(N)=N/N=C/c1ccc(Br)cc1	MCF10A rerep 18.4µM, SW480 rerep inconclusive
c1csc(-c2nc(CN3CCSCC3)cs2)c1	ELG1 repair inh inconclusive, ELG1 genotox 2.6µM
Cn1c(C(=O)NCCCN2CCN(c3ccccc3F)CC2)cc2c(=O)[nH]c3ccccc3c21	MCF10A rerep 23µM
CCc1nc(Nc2ccc(OC)cc2OC)c2oc3ccccc3c2n1	MCF10A rerep inconclusive, SW480 rerep inconclusive
CCCc1ccc(-c2cc(NC(=O)CSc3n[nH]c(N)n3)n(-c3ccccc3)n2)cc1	ELG1 genotox inconclusive, MCF10A rerep 20.6µM, SW480 rerep inconclusive (no result: A-T KAP1 phos)
COc1cc(C(=O)Nc2ccc3c(c2)Cc2ccccc2-3)cc(OC)c1OC	ELG1 genotox inconclusive, MCF10A rerep 8.2µM
CC(C)n1ncc2c(C(=O)NCCc3ccc(F)cc3)cc(C3CC3)nc21	MCF10A rerep inconclusive
COc1ccc(OC)c(-c2csc(NC(=O)Cn3[nH]c(=O)c4ccccc4c3=O)n2)c1	MCF10A rerep inconclusive, SW480 rerep 8.2µM
COc1ccc(-c2cc(C(=O)N3CCN(c4ncccn4)CC3)c3ccccc3n2)c(OC)c1	ELG1 repair inh 9.2µM, MCF10A rerep inconclusive

From PubChem
